Most compounds without a hit are left out; they make up all but 6.8% or so of the library.
C diff HTS: inhibitors of Clostridium difficile growth. Clostridium difficile clinical isolate growth, OD600, 24 h; stronger effect = lower value. 86,000 compounds, 0.25% hits. growth activity, negative = inhibition, % at 16 µg/mL (by protocol). AID 1259249;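 active = mean growth activity at or below -80% and every replicate also at or below -80%; inconclusive = mean at or below -80% but some replicate above -80%; inactive = mean growth activity above -80%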
Pf Dd2 inh: inhibitors of Plasmodium falciparum Dd2 growth | P. falciparum Dd2 growth, SYBR Green, 72 h; stronger effect = lower value | activity change, % at 10 µM | 94,000 compounds, 2.3% hits; in the data active = activity change below about -80%; inconclusive = no clear call, values can overlap the other calls
T cruzi growth-1: T. cruzi proliferation inhibition; inhibition, % at 8.34 µM; 77,000 compounds, 5.9% hits; T. cruzi beta-gal in NIH3T3, GalScreen luminescence, 90 h;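 active = mean inhibition above about 93%, with at least 55% of replicates each passing it, limit read from the data, passing the limit was not always enough; inconclusive = only one of those two conditions holds; inactive = neither condition holds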
T cruzi growth-2: blocks T. cruzi growth in NIH3T3 host cells. 5,600 compounds, 72% hits. shares compounds with T cruzi growth-1. inhibition, % at 8.35 µM. AID 651739. T. cruzi beta-gal in NIH3T3, GalScreen luminescence, 90 h;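 active = mean replicate inhibition above about 95% and at least 55% of replicates individually reaching it, limit read from the data; inconclusive = only one of the two criteria is met; inactive = neither criterion is met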
T cruzi growth-3: blocks T. cruzi growth in NIH3T3 host cells; shares compounds with T cruzi growth-1; T. cruzi beta-gal in NIH3T3, GalScreen luminescence, 90 h; inhibition, % at 2.09 µM; 5,600 compounds, 21% hits; AID 651740;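 active = mean inhibition above about 95%, with at least 55% of replicates also reaching it, limit read from the data; inconclusive = meets just one of the two conditions; inactive = meets neither condition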
NIH3T3 tox: cytotoxicity in mouse NIH/3T3 fibroblasts. NIH/3T3 viability, CellTiter-Glo ATP luminescence, 90 h. cytotoxicity (signal decrease), % at 8.35 µM. 5,600 compounds, 14% hits. shares compounds with T cruzi growth-1;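 active = mean signal decrease across replicates above about 35% based on untreated-well scatter, with enough replicates individually passing, limit read from the data; inconclusive = no rule stated though some were filed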
3T3 cytotox 2: NIH/3T3 (mouse) viability loss; shares compounds with T cruzi growth-1; NIH/3T3 viability, CellTiter-Glo ATP luminescence, 90 h; inhibition, % at 24.9 µM; 5,600 compounds, 56% hits; AID 651744;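 active = mean loss of cell viability signal at or above a set limit, and enough replicates individually reaching it; inconclusive = meets only the mean limit or only the replicate share; inactive = meets neither condition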
Large screens that a line does not name were inactive (follow-up assays come after a bar, where shown).

CN1CCN(C(=O)C[C@@H]2C=C[C@H](NC(=O)Cc3ccccn3)[C@@H](CO)O2)CC1	none (no result: C diff HTS)
C[C@H](CO)N1C[C@H](C)[C@@H](CN(C)C(=O)c2ccccc2)OCCCC[C@H](C)Oc2ccc(NC(=O)c3ccncc3)cc2C1=O	none
C[C@H](CO)N1C[C@H](C)[C@@H](CN(C)S(=O)(=O)c2cccs2)Oc2ncc(C#CCC3CCCC3)cc2C1=O	none (no result: T cruzi growth-1)
Cc1noc(C)c1S(=O)(=O)Nc1ccc2c(c1)C(=O)N([C@@H](C)CO)C[C@H](C)[C@@H](CN(C)C(=O)Nc1ccc(C(F)(F)F)cc1)OCCCC[C@H](C)O2	T cruzi growth-1 124.7 | T cruzi growth-2 95.5 | T cruzi growth-3 111.5 | NIH3T3 tox inactive | 3T3 cytotox 2 63.1
O=C(CC1CC1)N1CC[C@@H]2[C@H]1c1cc(-c3ccc(F)cc3)ccc1N[C@@H]2CO	T cruzi growth-1 102.9 | T cruzi growth-2 102.4 | T cruzi growth-3 101.0 | NIH3T3 tox inactive | 3T3 cytotox 2 82.1
C/C=C/c1ccc([C@H]2[C@@H](CO)N3C(=O)CN(C(=O)c4ccc(F)cc4)C[C@@H]23)cc1	none (no result: T cruzi growth-1)
Cc1noc(C)c1S(=O)(=O)Nc1ccc2c(c1)C(=O)N([C@@H](C)CO)C[C@H](C)[C@@H](CN(C)Cc1ccc(C(F)(F)F)cc1)OCCCC[C@H](C)O2	T cruzi growth-1 102.8 (no result: C diff HTS) | T cruzi growth-2 103.5 | T cruzi growth-3 inactive | NIH3T3 tox inactive | 3T3 cytotox 2 103.9
COc1ccc2c3c([nH]c2c1)[C@H](CO)N(C(=O)CN(C)C)CC31CN(C(=O)c2ccncc2)C1	none (no result: T cruzi growth-1)
Cc1ccc(-c2ccc3c(c2)O[C@@H](CN(C)C(=O)C2CCC2)[C@@H](C)CN([C@H](C)CO)S3(=O)=O)cc1	none
N#C[C@@H]1[C@@H](c2ccc(C#Cc3cccnc3)cc2)[C@@H](CO)N1C(=O)C1CCCCC1	T cruzi growth-1 103 | T cruzi growth-2 inactive | T cruzi growth-3 inactive | NIH3T3 tox inactive | 3T3 cytotox 2 inactive
O=C(C[C@@H]1C=C[C@H](NS(=O)(=O)c2ccccc2)[C@H](CO)O1)NCc1ccccc1F	none
C[C@@H]1CN([C@H](C)CO)S(=O)(=O)c2ccc(C3=CCCCC3)cc2O[C@@H]1CN(C)Cc1ccccc1F	none (no result: T cruzi growth-1)
Cc1cccc(-c2ccc([C@@H]3[C@H](CO)N4CCCCN(Cc5cncnc5)C[C@@H]34)cc2)c1	none
Cc1noc(C)c1S(=O)(=O)Nc1ccc2c(c1)C(=O)N([C@@H](C)CO)C[C@H](C)[C@@H](CN(C)S(=O)(=O)c1cn(C)cn1)OCCCC[C@@H](C)O2	none
C[C@@H]1CN([C@@H](C)CO)C(=O)c2cc(NC(=O)Nc3cccc4ccccc34)ccc2O[C@@H](C)CCCCO[C@@H]1CN(C)Cc1ccc(C(F)(F)F)cc1	Pf Dd2 inh -87.7, T cruzi growth-1 inconclusive | T cruzi growth-2 106.6 | T cruzi growth-3 110.8 | NIH3T3 tox inactive | 3T3 cytotox 2 inactive
O=C(NCCCN1CCOCC1)[C@@H]1N[C@@H]2c3ccc(C4=CCCCC4)c(=O)n3C[C@@H]2[C@H]1CO	none
C[C@H]1CN([C@@H](C)CO)C(=O)c2cc(NC(=O)Nc3ccc(C(F)(F)F)cc3)ccc2O[C@@H]1CN(C)S(=O)(=O)c1ccc(Cl)cc1	none
C[C@H]1CN([C@@H](C)CO)S(=O)(=O)c2ccc(C#Cc3ccccc3)cc2O[C@H]1CN(C)CC1CC1	Pf Dd2 inh -83, T cruzi growth-1 117 | T cruzi growth-2 103 | T cruzi growth-3 inactive | NIH3T3 tox inactive | 3T3 cytotox 2 105
O=C(C[C@@H]1CC[C@@H]2[C@H](COC[C@@H](O)CN2CCC(F)(F)F)O1)N1CCC(Cc2ccccc2)CC1	T cruzi growth-1 inconclusive | T cruzi growth-2 inconclusive | T cruzi growth-3 inactive | NIH3T3 tox inactive | 3T3 cytotox 2 inactive
O=C(C1CCCC1)N1CCCCN2[C@H](CO)[C@H](c3ccc(C#CC4CC4)cc3)[C@H]2C1	T cruzi growth-1 113.3 | T cruzi growth-2 103.6 | T cruzi growth-3 inactive | NIH3T3 tox inactive | 3T3 cytotox 2 36.7
Cc1ccc(S(=O)(=O)Nc2ccc3c(c2)C(=O)N([C@H](C)CO)C[C@@H](C)[C@@H](CN(C)S(=O)(=O)c2ccc(C)cc2)OCCCC[C@H](C)O3)cc1	Pf Dd2 inh -84.3, T cruzi growth-1 103.2 (no result: C diff HTS) | T cruzi growth-2 111.9 | T cruzi growth-3 inconclusive | NIH3T3 tox inactive | 3T3 cytotox 2 inactive
C[C@@H]1CCCCO[C@@H](CN(C)S(=O)(=O)c2ccccc2)[C@@H](C)CN([C@H](C)CO)C(=O)c2cc(NC(=O)Nc3ccc(C(F)(F)F)cc3)ccc2O1	none
Cc1cccc(S(=O)(=O)N2CC[C@@H]3[C@H]2c2cc(-c4cccc(C#N)c4)ccc2N(C)[C@H]3CO)c1	none
